Data from publication PMC5540273 (PLoS ONE, 2017).

tested on: CHEK2; conditions: concentration: 1 μM, replicates: in singlicate; n = 1
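Also: KINOMEscan kinase panel screen.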

Structure (SMILES) | %Inh [%]
COc1cc2ncn(-c3cc(OCC4CCCO4)c(C(N)=O)s3)c2cc1OC (centres unmarked) [GSK204607] | 20
C[C@@H]1CCCCN1c1cc(-c2ccc3c(N)n[nH]c3c2)nc(N)n1 [GSK2258759] | 12
COc1ccc(C2=C(Nc3cccc(C(=O)O)c3)C(=O)NC2=O)cc1 [SB-390765] | 0
CCCc1ccc(S(=O)(=O)NC2CCN(c3ccnc(Nc4ccc(F)cc4)n3)C2)cc1 (centres unmarked) [GSK1379715] | 0
O=C(Nc1ccccc1)Nc1cccc(Oc2ccc3nccn3n2)c1 | 1
Cn1ccc2ncnc(Oc3ccc(Nc4nc5ccccc5[nH]4)cc3)c21 | 23
Cc1cccc(-c2cc(Nc3ccncc3)c3ccccc3n2)n1 [GSK223675] | 0
Cc1ccc(NC(=O)Nc2cccc(Cl)c2)cc1-c1ccc(C(=O)Nc2ccncc2)cc1 [GSK1398468] | 0
COc1ccc(CNC(=O)NC2CCN(c3ccnc(Nc4cc(OC)c(OC)c(OC)c4)n3)C2)cc1 (centres unmarked) [GSK1379748] | 47
O=S(=O)(c1ccc(-c2ccnc3[nH]ccc23)cc1)N1CCCC1 [GSK846226] | 15
COc1ccccc1-c1ccc2c(NC(=O)C3CC3)n[nH]c2n1 [SB-711239] | 19
Cl.O=C(Nc1cccc(-c2nn3ncccc3c2-c2ccnc(Nc3cccnc3)n2)c1)c1c(F)cccc1F [GSK312879] | 0
O=C(Nc1n[nH]c2nc(-c3nccs3)c(Br)cc12)C1CCCC1 [SB-742609] | 0
COc1cc(Nc2nccc(N3CCC(NC(=O)Nc4cc(C)ccc4C)C3)n2)cc(OC)c1OC (centres unmarked) [GSK1379762] | 0
CC(=O)Nc1nc2cnc(Nc3cc(NC(=O)c4cccc(CCC#N)c4)ccc3C)nc2s1 | 0
Cc1cc(N2Cc3ccccc3C2)nc(Nc2ccc(S(=O)(=O)N3CCOCC3)cc2)n1.Cl [GSK1669917] | 0
Cc1cccc(-c2nc(C)cc(Nc3ccncc3)n2)n1 [GSK257997] | 0

Structure (SMILES) | %Inh [%]
O=c1cc(N2CCOCC2)nc2n(Cc3cccc(Cl)c3Cl)ccn12 [GSK2286295] | 0
Cc1cc(-c2ccc3c(c2)CC[C@@H](N[C@@H](C)c2ccccc2)C3)cnc1N.Cl [GW412617] | 6
COc1ccccc1CNC(=O)c1cc(C(=O)c2ccccc2C)c[nH]1 [GSK364507] | 0
Cc1cccc(-c2nc(Nc3cccc(C(N)=O)c3)c3ccccc3n2)n1 [GW876019] | 0
Cc1csc(-c2nc(Nc3ccncc3)c3ccccc3n2)n1 [GW869640] | 15
CS(=O)(=O)c1ccc(-c2nc3n(c2-c2ccncc2)CCC3)cc1 [SKF-105942] | 0
Nc1ncnc2[nH]c(-c3ccccc3)nc12 [AH5015] | 0
Cc1cccc(-c2nc(Nc3ccncc3)c3ccccc3n2)n1 [GW855857] | 0
COC(=O)c1c(-c2ccccc2)c2cc(OC)ccc2c(=O)n1Cc1ccccc1 | 15
Cc1c(Cn2ccn3c(=O)cc(N4CCOCC4)nc23)cccc1C(F)(F)F [GSK2289044] | 0
COc1ccc(Nc2nccc(-c3cccc(NC(=O)c4cc5cc(F)ccc5[nH]4)c3)n2)cc1 [GSK1229782] | 37
O=C(O)COc1ncnc2cc(-c3ccc4[nH]ncc4c3)sc12 | 1
Cc1ccc(-c2cc(-c3c[nH]nc3-c3ccccn3)ccn2)cc1 [GW684088] | 53
Cc1c(O)cccc1Nc1ccnc2ccc(C(F)(F)F)cc12.Cl [GW466413] | 0
CS(=O)(=O)c1ccc(-c2c(-c3ncn[nH]3)sc(N3CCOCC3)c2C#N)cc1 | 5
Fc1cccc(COc2nnc(-c3ccc4c(c3)CCO4)o2)c1 | 10
COc1cc2ncnc(Nc3ccc4nc(-c5ccccc5)[nH]c4c3)c2cc1OC.Cl [GW282450] | 26

tested on: CIT; conditions: concentration: 1 μM, replicates: in singlicate; n = 1

Structure (SMILES) | %Inh [%]
COc1cc2ncn(-c3cc(OCC4CCCO4)c(C(N)=O)s3)c2cc1OC (centres unmarked) [GSK204607] | 12
C[C@@H]1CCCCN1c1cc(-c2ccc3c(N)n[nH]c3c2)nc(N)n1 [GSK2258759] | 36
COc1ccc(C2=C(Nc3cccc(C(=O)O)c3)C(=O)NC2=O)cc1 [SB-390765] | 0
CCCc1ccc(S(=O)(=O)NC2CCN(c3ccnc(Nc4ccc(F)cc4)n3)C2)cc1 (centres unmarked) [GSK1379715] | 0
O=C(Nc1ccccc1)Nc1cccc(Oc2ccc3nccn3n2)c1 | 100
Cn1ccc2ncnc(Oc3ccc(Nc4nc5ccccc5[nH]4)cc3)c21 | 8
Cc1cccc(-c2cc(Nc3ccncc3)c3ccccc3n2)n1 [GSK223675] | 23
Cc1ccc(NC(=O)Nc2cccc(Cl)c2)cc1-c1ccc(C(=O)Nc2ccncc2)cc1 [GSK1398468] | 86
COc1ccc(CNC(=O)NC2CCN(c3ccnc(Nc4cc(OC)c(OC)c(OC)c4)n3)C2)cc1 (centres unmarked) [GSK1379748] | 20
O=S(=O)(c1ccc(-c2ccnc3[nH]ccc23)cc1)N1CCCC1 [GSK846226] | 36
COc1ccccc1-c1ccc2c(NC(=O)C3CC3)n[nH]c2n1 [SB-711239] | 22
Cl.O=C(Nc1cccc(-c2nn3ncccc3c2-c2ccnc(Nc3cccnc3)n2)c1)c1c(F)cccc1F [GSK312879] | 30
O=C(Nc1n[nH]c2nc(-c3nccs3)c(Br)cc12)C1CCCC1 [SB-742609] | 36
COc1cc(Nc2nccc(N3CCC(NC(=O)Nc4cc(C)ccc4C)C3)n2)cc(OC)c1OC (centres unmarked) [GSK1379762] | 11
CC(=O)Nc1nc2cnc(Nc3cc(NC(=O)c4cccc(CCC#N)c4)ccc3C)nc2s1 | 34
Cc1cc(N2Cc3ccccc3C2)nc(Nc2ccc(S(=O)(=O)N3CCOCC3)cc2)n1.Cl [GSK1669917] | 0
Cc1cccc(-c2nc(C)cc(Nc3ccncc3)n2)n1 [GSK257997] | 23

Structure (SMILES) | %Inh [%]
O=c1cc(N2CCOCC2)nc2n(Cc3cccc(Cl)c3Cl)ccn12 [GSK2286295] | 5
Cc1cc(-c2ccc3c(c2)CC[C@@H](N[C@@H](C)c2ccccc2)C3)cnc1N.Cl [GW412617] | 24
COc1ccccc1CNC(=O)c1cc(C(=O)c2ccccc2C)c[nH]1 [GSK364507] | 9
Cc1cccc(-c2nc(Nc3cccc(C(N)=O)c3)c3ccccc3n2)n1 [GW876019] | 45
Cc1csc(-c2nc(Nc3ccncc3)c3ccccc3n2)n1 [GW869640] | 61
CS(=O)(=O)c1ccc(-c2nc3n(c2-c2ccncc2)CCC3)cc1 [SKF-105942] | 4
Nc1ncnc2[nH]c(-c3ccccc3)nc12 [AH5015] | 9
Cc1cccc(-c2nc(Nc3ccncc3)c3ccccc3n2)n1 [GW855857] | 91.1
COC(=O)c1c(-c2ccccc2)c2cc(OC)ccc2c(=O)n1Cc1ccccc1 | 6
Cc1c(Cn2ccn3c(=O)cc(N4CCOCC4)nc23)cccc1C(F)(F)F [GSK2289044] | 22
COc1ccc(Nc2nccc(-c3cccc(NC(=O)c4cc5cc(F)ccc5[nH]4)c3)n2)cc1 [GSK1229782] | 44
O=C(O)COc1ncnc2cc(-c3ccc4[nH]ncc4c3)sc12 | 8
Cc1ccc(-c2cc(-c3c[nH]nc3-c3ccccn3)ccn2)cc1 [GW684088] | 26
Cc1c(O)cccc1Nc1ccnc2ccc(C(F)(F)F)cc12.Cl [GW466413] | 42
CS(=O)(=O)c1ccc(-c2c(-c3ncn[nH]3)sc(N3CCOCC3)c2C#N)cc1 | 4
Fc1cccc(COc2nnc(-c3ccc4c(c3)CCO4)o2)c1 | 0
COc1cc2ncnc(Nc3ccc4nc(-c5ccccc5)[nH]c4c3)c2cc1OC.Cl [GW282450] | 59
